# How the values were obtained:
# Assay in all cases: DAPPL (digital affinity profiling via proximity ligation, sequencing); 10 mM Tris-HCl pH 7.5, 50 mM NaCl, 1 mM DTT, 4% glycerol, room temperature, 30 min; GST-TFs on glutathione beads, 16-mer random dsDNA library, 0.1% formaldehyde crosslink after washing; high values mean tight binding
# FLI1 = target: T1, FLI1 (Homo sapiens, UniProt Q01543 1-452); conditions: protein: recombinant; tags: N-terminal GST; dsDNA, one strand shown
# T1 sequence: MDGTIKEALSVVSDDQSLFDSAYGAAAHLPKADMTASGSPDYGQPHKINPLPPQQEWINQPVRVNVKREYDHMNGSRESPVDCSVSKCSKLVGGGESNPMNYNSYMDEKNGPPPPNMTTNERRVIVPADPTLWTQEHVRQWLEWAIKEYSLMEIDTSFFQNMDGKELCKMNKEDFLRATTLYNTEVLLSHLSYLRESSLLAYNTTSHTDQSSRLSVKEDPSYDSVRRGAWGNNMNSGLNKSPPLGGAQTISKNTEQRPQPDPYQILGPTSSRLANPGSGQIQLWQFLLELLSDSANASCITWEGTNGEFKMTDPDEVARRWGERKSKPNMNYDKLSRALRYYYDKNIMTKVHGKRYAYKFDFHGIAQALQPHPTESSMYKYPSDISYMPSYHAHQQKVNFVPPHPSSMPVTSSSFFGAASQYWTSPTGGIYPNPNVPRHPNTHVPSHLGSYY
# In short: (§1)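 In yeast, human transcription factors were expressed with a GST fusion, then pulled down on glutathione beads and given DNA barcodes. Pooled with a tag-only sample, they were exposed to 200 nmole of a 16-mer random double-stranded DNA library (Tris/NaCl/DTT/glycerol buffer, room temperature, 30 min), washed, crosslinked with 0.1% formaldehyde, proximity-ligated using BsaI/T4 ligase for 1 h at 37 °C, PCR-amplified and read on an Illumina NextSeq500. Each hexamer's frequency of reads for a factor, divided by the matching frequency for the tag-only sample, gives the binding signal.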
# ELK1 = target: T2, ELK1 (Homo sapiens, UniProt P19419 1-428); conditions: protein: recombinant; tags: N-terminal GST; dsDNA, one strand shown
# T2 sequence: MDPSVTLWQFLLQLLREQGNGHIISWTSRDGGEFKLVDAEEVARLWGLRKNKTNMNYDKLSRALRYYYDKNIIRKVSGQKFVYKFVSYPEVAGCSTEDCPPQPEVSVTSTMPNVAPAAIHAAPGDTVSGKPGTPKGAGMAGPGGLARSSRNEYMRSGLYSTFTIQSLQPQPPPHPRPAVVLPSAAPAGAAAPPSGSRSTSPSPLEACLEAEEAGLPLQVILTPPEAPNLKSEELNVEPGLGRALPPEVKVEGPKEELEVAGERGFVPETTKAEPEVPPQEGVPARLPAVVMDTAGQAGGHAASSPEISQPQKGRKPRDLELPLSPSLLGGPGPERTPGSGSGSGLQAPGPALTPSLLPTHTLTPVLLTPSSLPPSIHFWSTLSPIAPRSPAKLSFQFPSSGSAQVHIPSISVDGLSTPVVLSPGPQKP
# In short: as §1
# GABPA = target: T3, GABPA (Homo sapiens, UniProt Q06546 1-454); conditions: protein: recombinant; tags: N-terminal GST; dsDNA, one strand shown
# T3 sequence: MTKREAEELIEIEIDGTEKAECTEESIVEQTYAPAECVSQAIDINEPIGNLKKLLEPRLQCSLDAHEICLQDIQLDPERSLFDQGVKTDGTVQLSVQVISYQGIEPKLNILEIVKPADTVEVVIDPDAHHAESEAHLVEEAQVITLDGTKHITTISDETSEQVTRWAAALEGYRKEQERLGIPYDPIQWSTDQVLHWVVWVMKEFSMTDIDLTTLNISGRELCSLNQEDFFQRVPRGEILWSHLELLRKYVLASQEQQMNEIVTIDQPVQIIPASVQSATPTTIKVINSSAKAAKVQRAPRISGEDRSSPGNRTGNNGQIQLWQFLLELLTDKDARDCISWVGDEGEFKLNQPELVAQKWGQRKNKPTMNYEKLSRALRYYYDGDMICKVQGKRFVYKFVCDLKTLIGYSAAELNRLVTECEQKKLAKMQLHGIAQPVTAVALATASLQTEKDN
# In short: as §1
# ERG = target: T4, ERG (Homo sapiens, UniProt P11308 1-479); conditions: protein: recombinant; tags: N-terminal GST; dsDNA, one strand shown
# T4 sequence: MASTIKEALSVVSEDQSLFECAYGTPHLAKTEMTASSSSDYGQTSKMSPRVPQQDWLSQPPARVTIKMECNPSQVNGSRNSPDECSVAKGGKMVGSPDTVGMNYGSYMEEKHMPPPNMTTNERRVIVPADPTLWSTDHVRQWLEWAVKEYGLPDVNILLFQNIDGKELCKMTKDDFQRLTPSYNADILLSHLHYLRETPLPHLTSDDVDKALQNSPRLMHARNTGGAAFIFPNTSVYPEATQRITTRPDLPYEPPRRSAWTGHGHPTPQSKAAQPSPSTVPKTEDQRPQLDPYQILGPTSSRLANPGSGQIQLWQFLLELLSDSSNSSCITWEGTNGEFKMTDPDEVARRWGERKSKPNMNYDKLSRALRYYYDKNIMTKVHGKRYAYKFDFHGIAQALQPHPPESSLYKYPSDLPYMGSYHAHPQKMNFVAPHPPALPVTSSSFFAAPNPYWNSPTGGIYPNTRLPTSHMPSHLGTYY
# In short: as §1
# ELF1 = ELF1 (Homo sapiens, UniProt P32519 1-619); conditions: protein: recombinant; tags: N-terminal GST; dsDNA, one strand shown
# In short: as §1
# EHF = target: T5, EHF (Homo sapiens, UniProt Q9NZC4 1-300); conditions: protein: recombinant; tags: N-terminal GST; dsDNA, one strand shown
# T5 sequence: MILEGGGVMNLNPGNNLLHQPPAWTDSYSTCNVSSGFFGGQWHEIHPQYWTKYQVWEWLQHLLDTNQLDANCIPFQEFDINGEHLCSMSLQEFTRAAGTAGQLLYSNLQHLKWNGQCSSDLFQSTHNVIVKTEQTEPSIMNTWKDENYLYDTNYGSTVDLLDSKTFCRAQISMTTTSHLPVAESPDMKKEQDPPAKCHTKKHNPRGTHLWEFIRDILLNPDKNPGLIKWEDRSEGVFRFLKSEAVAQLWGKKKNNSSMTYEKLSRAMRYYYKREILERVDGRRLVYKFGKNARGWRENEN
# In short: as §1
# SPI1 = SPI1 (Homo sapiens, UniProt P17947 1-270); conditions: protein: recombinant; tags: N-terminal GST; dsDNA, one strand shown
# In short: as §1
# SPIB = SPIB (Homo sapiens, UniProt Q01892 1-262); conditions: protein: recombinant; tags: N-terminal GST; dsDNA, one strand shown
# In short: as §1
# ELK3 = target: T6, ELK3 (Homo sapiens, UniProt P41970 1-407); conditions: protein: recombinant; tags: N-terminal GST; dsDNA, one strand shown
# T6 sequence: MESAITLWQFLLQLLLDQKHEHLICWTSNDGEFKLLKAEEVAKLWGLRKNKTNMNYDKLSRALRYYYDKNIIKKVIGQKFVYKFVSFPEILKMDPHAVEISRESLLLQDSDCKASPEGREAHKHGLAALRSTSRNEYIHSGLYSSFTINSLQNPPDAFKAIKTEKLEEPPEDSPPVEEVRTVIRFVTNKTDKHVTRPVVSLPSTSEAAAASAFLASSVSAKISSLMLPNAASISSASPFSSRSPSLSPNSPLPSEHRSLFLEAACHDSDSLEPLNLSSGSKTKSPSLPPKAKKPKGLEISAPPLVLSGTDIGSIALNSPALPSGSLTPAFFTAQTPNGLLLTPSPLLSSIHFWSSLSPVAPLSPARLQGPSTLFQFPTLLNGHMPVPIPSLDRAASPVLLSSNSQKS
# In short: as §1
# FEV = target: T7, FEV (Homo sapiens, UniProt Q99581 1-238); conditions: protein: recombinant; tags: N-terminal GST; dsDNA, one strand shown
# T7 sequence: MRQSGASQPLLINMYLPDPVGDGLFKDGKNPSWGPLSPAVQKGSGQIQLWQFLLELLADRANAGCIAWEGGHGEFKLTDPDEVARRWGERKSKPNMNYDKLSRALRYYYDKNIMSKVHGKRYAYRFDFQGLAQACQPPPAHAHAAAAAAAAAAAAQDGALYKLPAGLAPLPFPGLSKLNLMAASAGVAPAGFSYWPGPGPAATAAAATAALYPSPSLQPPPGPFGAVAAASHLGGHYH
# In short: as §1
# ETV5 = ETV5 (Homo sapiens, UniProt P41161 1-510); conditions: protein: recombinant; tags: N-terminal GST; dsDNA, one strand shown
# In short: as §1
# HSF1 = HSF1 (Homo sapiens, UniProt Q00613 1-529); conditions: protein: recombinant; tags: N-terminal GST; chain copies: 3; dsDNA, one strand shown
# In short: as §1
# SPIC = target: T8, SPIC (Homo sapiens, UniProt Q8N5J4 1-248); conditions: protein: recombinant; tags: N-terminal GST; dsDNA, one strand shown
# T8 sequence: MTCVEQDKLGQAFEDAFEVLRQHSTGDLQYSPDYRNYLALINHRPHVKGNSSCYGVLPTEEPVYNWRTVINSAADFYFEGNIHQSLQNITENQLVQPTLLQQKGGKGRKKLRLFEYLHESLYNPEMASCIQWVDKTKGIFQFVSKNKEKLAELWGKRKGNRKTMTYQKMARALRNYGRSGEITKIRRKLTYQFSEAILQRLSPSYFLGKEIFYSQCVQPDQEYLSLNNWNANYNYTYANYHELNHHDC
# In short: as §1
# ELF4 = ELF4 (Homo sapiens, UniProt Q99607 1-663); conditions: protein: recombinant; tags: N-terminal GST; dsDNA, one strand shown
# In short: as §1
# ELK4 = target: T9, ELK4 (Homo sapiens, UniProt P28324-2 1-405); conditions: protein: recombinant; tags: N-terminal GST; dsDNA, one strand shown
# T9 sequence: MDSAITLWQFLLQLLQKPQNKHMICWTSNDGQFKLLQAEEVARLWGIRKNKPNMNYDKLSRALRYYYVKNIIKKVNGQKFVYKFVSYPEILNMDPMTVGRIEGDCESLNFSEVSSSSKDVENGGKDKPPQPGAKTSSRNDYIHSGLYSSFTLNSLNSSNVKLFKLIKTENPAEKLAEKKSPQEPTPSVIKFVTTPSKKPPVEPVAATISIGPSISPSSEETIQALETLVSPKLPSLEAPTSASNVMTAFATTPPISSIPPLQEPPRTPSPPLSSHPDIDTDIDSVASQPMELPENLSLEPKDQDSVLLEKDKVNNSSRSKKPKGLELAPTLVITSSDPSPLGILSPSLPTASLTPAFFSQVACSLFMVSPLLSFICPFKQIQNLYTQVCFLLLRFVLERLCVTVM
# In short: as §1
# ETV2 = target: T10, ETV2 (Homo sapiens, UniProt O00321 1-342); conditions: protein: recombinant; tags: N-terminal GST; dsDNA, one strand shown
# T10 sequence: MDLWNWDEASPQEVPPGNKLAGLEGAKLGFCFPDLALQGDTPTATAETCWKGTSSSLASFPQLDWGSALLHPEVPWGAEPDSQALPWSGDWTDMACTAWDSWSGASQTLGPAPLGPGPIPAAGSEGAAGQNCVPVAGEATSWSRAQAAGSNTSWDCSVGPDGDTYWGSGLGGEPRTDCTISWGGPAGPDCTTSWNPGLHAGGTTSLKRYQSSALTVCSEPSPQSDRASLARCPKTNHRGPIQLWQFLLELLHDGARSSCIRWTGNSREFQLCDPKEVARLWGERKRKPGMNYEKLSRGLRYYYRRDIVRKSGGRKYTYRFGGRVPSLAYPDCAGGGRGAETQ
# In short: as §1
# ELF3 = target: T11, ELF3 (Homo sapiens, UniProt P78545 1-371); conditions: protein: recombinant; tags: N-terminal GST; dsDNA, one strand shown
# T11 sequence: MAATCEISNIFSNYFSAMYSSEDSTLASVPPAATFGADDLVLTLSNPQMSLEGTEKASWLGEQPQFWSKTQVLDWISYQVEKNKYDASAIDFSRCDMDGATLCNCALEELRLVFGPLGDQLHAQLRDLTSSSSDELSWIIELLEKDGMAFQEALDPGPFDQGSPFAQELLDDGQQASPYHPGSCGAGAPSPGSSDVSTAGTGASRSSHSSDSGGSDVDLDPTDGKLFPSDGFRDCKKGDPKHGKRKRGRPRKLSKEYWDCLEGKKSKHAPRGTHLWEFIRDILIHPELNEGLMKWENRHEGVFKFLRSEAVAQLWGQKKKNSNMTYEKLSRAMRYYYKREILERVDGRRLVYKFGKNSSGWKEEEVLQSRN
# In short: as §1
# ETV1 = ETV1 (Homo sapiens, UniProt P50549 1-477); conditions: protein: recombinant; tags: N-terminal GST; dsDNA, one strand shown
# In short: as §1
# Sequence of ETV5 (P41161 whole entry): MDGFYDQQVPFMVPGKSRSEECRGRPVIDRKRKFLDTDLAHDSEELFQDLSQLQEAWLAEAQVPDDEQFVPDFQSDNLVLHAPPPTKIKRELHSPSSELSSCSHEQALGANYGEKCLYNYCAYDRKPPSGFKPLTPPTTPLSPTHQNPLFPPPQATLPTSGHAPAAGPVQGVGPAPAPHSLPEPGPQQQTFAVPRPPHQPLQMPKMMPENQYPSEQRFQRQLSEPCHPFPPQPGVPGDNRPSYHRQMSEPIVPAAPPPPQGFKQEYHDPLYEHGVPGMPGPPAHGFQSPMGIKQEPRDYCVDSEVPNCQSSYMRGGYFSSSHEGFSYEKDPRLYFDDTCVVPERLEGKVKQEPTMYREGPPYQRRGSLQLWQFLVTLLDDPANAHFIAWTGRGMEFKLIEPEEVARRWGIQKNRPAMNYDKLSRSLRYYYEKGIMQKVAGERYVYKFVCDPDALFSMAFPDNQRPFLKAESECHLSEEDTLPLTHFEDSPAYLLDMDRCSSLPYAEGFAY
# Sequence of ETV1 (P50549 whole entry): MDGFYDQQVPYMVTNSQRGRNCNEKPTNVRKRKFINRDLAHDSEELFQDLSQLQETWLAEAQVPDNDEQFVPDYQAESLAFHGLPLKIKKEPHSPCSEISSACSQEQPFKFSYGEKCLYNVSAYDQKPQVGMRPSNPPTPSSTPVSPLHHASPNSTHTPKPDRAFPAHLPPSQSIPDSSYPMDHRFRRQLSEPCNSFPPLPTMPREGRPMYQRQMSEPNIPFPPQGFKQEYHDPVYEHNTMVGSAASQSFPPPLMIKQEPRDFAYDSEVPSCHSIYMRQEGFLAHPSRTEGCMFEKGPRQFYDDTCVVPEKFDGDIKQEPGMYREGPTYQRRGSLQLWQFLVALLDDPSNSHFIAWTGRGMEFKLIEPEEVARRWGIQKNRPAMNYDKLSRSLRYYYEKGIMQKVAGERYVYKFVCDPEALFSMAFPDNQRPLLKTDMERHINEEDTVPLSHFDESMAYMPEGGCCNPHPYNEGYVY
# Sequence of HSF1 (Q00613 whole entry): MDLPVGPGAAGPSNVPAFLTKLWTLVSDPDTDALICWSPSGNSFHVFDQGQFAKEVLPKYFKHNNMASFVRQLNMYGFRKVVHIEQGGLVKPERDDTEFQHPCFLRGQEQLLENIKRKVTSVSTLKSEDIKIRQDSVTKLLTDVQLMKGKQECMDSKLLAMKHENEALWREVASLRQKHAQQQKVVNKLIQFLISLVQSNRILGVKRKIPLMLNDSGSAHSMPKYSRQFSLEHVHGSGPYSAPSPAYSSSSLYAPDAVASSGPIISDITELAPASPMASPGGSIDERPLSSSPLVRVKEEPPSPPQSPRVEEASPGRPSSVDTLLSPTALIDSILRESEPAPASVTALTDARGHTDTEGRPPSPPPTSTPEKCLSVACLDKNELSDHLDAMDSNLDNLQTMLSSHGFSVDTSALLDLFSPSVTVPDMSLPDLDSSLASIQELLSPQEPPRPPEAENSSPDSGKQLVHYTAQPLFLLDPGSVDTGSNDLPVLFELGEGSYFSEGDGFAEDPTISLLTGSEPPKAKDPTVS
# Sequence of SPIB (Q01892 whole entry): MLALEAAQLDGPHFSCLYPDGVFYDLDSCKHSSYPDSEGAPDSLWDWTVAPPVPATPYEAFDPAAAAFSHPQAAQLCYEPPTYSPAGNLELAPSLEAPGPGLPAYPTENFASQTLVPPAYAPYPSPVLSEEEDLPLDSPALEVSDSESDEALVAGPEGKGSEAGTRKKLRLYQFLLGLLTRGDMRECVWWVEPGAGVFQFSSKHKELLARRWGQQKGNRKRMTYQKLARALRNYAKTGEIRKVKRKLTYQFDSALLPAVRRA
# Sequence of ELF1 (P32519 whole entry): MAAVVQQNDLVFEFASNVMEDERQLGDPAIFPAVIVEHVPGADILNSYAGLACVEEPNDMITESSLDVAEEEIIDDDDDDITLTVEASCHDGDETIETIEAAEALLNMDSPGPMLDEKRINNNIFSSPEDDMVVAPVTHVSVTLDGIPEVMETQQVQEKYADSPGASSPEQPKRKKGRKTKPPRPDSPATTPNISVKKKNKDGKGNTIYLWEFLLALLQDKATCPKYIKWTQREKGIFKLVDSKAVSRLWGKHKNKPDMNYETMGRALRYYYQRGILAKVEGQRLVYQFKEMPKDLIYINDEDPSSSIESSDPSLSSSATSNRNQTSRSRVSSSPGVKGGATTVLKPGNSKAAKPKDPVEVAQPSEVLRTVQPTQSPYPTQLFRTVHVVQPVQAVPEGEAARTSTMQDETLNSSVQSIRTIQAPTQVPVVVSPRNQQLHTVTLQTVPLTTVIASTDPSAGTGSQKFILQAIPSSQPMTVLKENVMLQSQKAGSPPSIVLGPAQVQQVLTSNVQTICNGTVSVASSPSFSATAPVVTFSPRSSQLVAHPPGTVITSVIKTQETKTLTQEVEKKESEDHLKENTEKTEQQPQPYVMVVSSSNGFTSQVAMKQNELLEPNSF
# Sequence of ELF4 (Q99607 whole entry): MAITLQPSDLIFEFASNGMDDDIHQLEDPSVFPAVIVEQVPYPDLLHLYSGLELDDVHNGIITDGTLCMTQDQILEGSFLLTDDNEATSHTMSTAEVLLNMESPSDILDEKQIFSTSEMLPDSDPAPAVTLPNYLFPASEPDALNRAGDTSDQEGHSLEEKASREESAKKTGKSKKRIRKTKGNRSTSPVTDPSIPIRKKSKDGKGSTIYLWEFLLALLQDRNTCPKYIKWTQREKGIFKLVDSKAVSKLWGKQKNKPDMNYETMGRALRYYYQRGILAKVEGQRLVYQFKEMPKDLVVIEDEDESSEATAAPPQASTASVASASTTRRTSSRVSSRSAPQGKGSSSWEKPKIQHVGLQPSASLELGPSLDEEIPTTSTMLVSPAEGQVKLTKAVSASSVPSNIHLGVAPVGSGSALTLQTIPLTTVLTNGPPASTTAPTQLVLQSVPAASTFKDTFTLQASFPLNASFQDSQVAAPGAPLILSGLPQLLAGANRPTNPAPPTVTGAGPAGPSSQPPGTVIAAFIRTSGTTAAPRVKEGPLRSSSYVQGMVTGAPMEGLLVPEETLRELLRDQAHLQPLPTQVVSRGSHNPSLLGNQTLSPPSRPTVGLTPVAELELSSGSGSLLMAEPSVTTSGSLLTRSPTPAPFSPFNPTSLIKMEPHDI
sequence,measurement,setting,value
ACATAC,binding signal,FLI1,"1.18 fold enrichment (6-mer frequency, TF over GST control)"
same,binding signal,ELK1,"1.14 fold enrichment (6-mer frequency, TF over GST control)"
same,binding signal,GABPA,"1.19 fold enrichment (6-mer frequency, TF over GST control)"
same,binding signal,ERG,"1.19 fold enrichment (6-mer frequency, TF over GST control)"
same,binding signal,ELF1,"1.17 fold enrichment (6-mer frequency, TF over GST control)"
same,binding signal,EHF,"1.14 fold enrichment (6-mer frequency, TF over GST control)"
same,binding signal,SPI1,"1.16 fold enrichment (6-mer frequency, TF over GST control)"
same,binding signal,SPIB,"1.09 fold enrichment (6-mer frequency, TF over GST control)"
same,binding signal,ELK3,"1.17 fold enrichment (6-mer frequency, TF over GST control)"
same,binding signal,FEV,"1.13 fold enrichment (6-mer frequency, TF over GST control)"
same,binding signal,ETV5,"1.17 fold enrichment (6-mer frequency, TF over GST control)"
same,binding signal,HSF1,"1.07 fold enrichment (6-mer frequency, TF over GST control)"
same,binding signal,SPIC,"1.11 fold enrichment (6-mer frequency, TF over GST control)"
same,binding signal,ELF4,"1.21 fold enrichment (6-mer frequency, TF over GST control)"
same,binding signal,ELK4,"1.01 fold enrichment (6-mer frequency, TF over GST control)"
same,binding signal,ETV2,"1.32 fold enrichment (6-mer frequency, TF over GST control)"
same,binding signal,ELF3,"1.25 fold enrichment (6-mer frequency, TF over GST control)"
same,binding signal,ETV1,"1.15 fold enrichment (6-mer frequency, TF over GST control)"

# From PMC7862700, “An all-to-all approach to the identification of sequence-specific readers for epigenetic DNA modifications on cytosine”
